aSyn UTR act: Activators via SNCA 5'UTR binding, MLPCN. AID 1814. actives 7.1% (n = 300,000). alpha-synuclein 5'UTR reporter, activators screen. activity score, % (tested at 7.5 µM), hits read low; in the data active = activity score below about -60%
The depositor's hits bear a star. The list is a sample of the results.

SMILES | aSyn UTR act
CC(=O)c1cnc(Nc2cccc(C)c2)s1 | -136.7*
CCC(C)(C)c1nnc(NC(=O)c2ccc([N+](=O)[O-])cc2)s1 | -149.3*
O=C(NC1=NCCS1)c1sc2cc(F)ccc2c1Cl | -191.0*
O=C(c1cc2c(=O)n3ccccc3nc2s1)N1CCOCC1 | -98.3*
COc1ccc(NC(=O)Nc2ccccc2SC)cc1 | -113.2*
C=CCC1(CC=C)CCCN1C(=O)C1CCC(=O)N(CCc2ccccc2)C1 (configuration not stated) | -180.7*
CC(=O)Nc1cccc2c1Cc1ccccc1-2 | -159.4*
O=C(c1nn2c(C(F)(F)F)cc(-c3ccco3)nc2c1Br)N1CCCc2ccccc21 | 92.9
CC(C)(C)n1cnc2cc(NCc3ccc(Br)cc3)ccc21 | -92.4*
O=C(Nc1nc(=O)c2ccccc2s1)c1ccc(Cl)cc1 | -140.3*
CCOc1ccc2nc(NS(=O)(=O)Cc3ccccc3)sc2c1 | -65.5*
CCCCCCn1c(SCCC)nc2c1c(=O)[nH]c(=O)n2C | 46.8
CC(=O)N(Cc1ccc(F)cc1)C1=C(NCc2ccccc2)C(=O)c2ccccc2C1=O | 91.7
COc1ccc(NCc2ccc(OC)c(OC)c2)cc1 | -105.0*
O=C(Nc1nnc(-c2ccccc2F)s1)c1cccnc1 | -115.7*
O=C(NCc1ccc(F)cc1)c1cnn2ccccc12 | -87.4*
COc1ccc(NC(=O)Nc2ccccc2F)c([N+](=O)[O-])c1 | -139.4*
CC1CCN(c2ccc(NC(=O)Cc3ccccc3)cc2)CC1 | -82.5*
CCOC(=O)N/N=C1\CCc2ccccc21 | -102.4*
CC(c1ccccc1)c1nnc(NC(=O)c2ccc3c(c2)OCO3)s1 (configuration not stated) | -139.3*
CCCCOC(=O)Nc1ccc(C(N)=O)cc1 | -94.1*
Nc1ccccc1-c1nc2ccccc2[nH]c1=O | -141.1*
O=C1/C(=C/c2ccccc2)CCC1C1CCCC1 (configuration not stated) | -73.3*
Cc1nc(NC(=O)c2ccc(Br)o2)sc1C | -129.4*
CCN(CC)CCn1c(NC(=O)c2ccc(C)cc2)nc2ccccc21 | -65.0*
SMILES | aSyn UTR act
Cc1ccc2nc(-c3ccccc3)cn2c1 | 120.4
COc1nc(NC2CCCCC2)nc(NC(C)(C)C)n1 | -69.8*
CCCS(=O)(=O)c1nc(S(=O)(=O)c2ccc(C)cc2)c(N2CCOCC2)s1 | -61.8*
O=C(Nc1nnc(-c2ccco2)o1)c1ccc([N+](=O)[O-])s1 | -71.1*
Cc1cccc2sc(NC(=O)c3ccc(Cl)s3)nc12 | -198.9*
O=C(Nc1ccc(CN2CCOCC2)cc1)c1cc2ccccc2o1 | -71.4*
CCOc1ccc2nc(NC(=O)CSc3nc(SC)ns3)sc2c1 | -167.1*
Cc1ccc(SCc2ccc(C(=O)Nc3nccs3)o2)cc1 | -78.5*
CC(C)Cc1nnc(NC(=O)c2ccc([N+](=O)[O-])cc2)s1 | -95.0*
O=C(O)c1cnn(-c2nc(-c3ccc(Br)cc3)cs2)c1C(F)(F)F | -96.0*
Cc1cn(CCC(=O)Nc2ccccc2N2CCOCC2)c2ccccc12 | -105.9*
CCOc1ccc(C2=Nn3c(nnc3-c3ccccc3OC)SC2)cc1 | 108.9
CCC/C(=N\NC(=O)c1csc(C)c1C)c1cccs1 | -108.9*
COC(=O)c1c(C)[nH]c(C(=O)/C=C/c2ccccc2F)c1C | -244.6*
O=C(Nc1ccc2c(c1)OCO2)N1CCC(CO)(CC2CCCCO2)CC1 (configuration not stated) | -90.9*
O=C(Nc1nccs1)C(Br)C(Br)c1ccccc1 (configuration not stated) | -75.1*
COc1ccc2oc(C(=O)c3ccccc3)c(N)c2c1 | -174.5*
COc1cc(/C=N/OCC(=O)NC2CCCCC2C)ccc1OCc1ccc(Cl)cc1 (configuration not stated) | -98.3*
CCN(CC)c1ccc(C2=NNC(=O)CC2C)cc1[N+](=O)[O-] (configuration not stated) | 98.5
CCOc1ccc(N=C(/C(C(=O)C(=O)N2CCOCC2)=C(\O)c2ccccc2)c2ccccc2)cc1 | -151.2*
Cc1oc(-c2ccccc2)nc1C(=O)Nc1nccs1 | -116.8*
Oc1ccc2ccccc2c1CNc1cnc2ccccc2c1 | -97.2*
O=C(N/N=C/c1ccc(O)cc1)Nc1cccc2nsnc12 | -72.8*
Cc1ccc2nc(NC(=O)CSCC(=O)OCC(=O)c3ccccc3)sc2c1 | 61.7
Cc1cccc2[nH]c(-c3ccc(NC(=O)c4ccco4)cc3)nc12 | -225.3*
SMILES | aSyn UTR act
O=C(NC(=S)Nc1nc2c(s1)CCCC2)c1ccccc1 | -344.8*
O=C(NC(=O)c1ccccc1)NC1(C(F)(F)F)OCCO1 | -113.1*
COc1ccccc1N1C(=O)S/C(=C\c2ccc(C)s2)C1=O | -135.4*
CCOC(=O)c1ccc(-c2ccc3[nH]c4ccccc4c(=O)c3c2)cc1F | -81.0*
O=C(Nc1ccccc1)ON=C1CCCC1 | -82.2*
Cc1ccc(C2Nc3ccc4ccccc4c3C3=C2C(=O)CC(C)(C)C3)o1 (configuration not stated) | -73.4*
O=C1c2ccccc2C(=O)c2c1ccc1c(=O)n(-c3ccccc3)[nH]c21 | -109.7*
O=C(Nc1ccc(F)cc1)Nc1ccc2c(c1)OCO2 | -108.8*
CCN(CC)S(=O)(=O)c1ccc(N/N=C/c2cc(OC)ccc2O)nc1 | 86.8
O=[N+]([O-])c1cccc(-c2nc(-c3ccncc3)no2)c1 | -88.7*
CCOc1ccc2nc(SCc3ccc(F)cc3)sc2c1 | -67.7*
O=C(Oc1ccc2cc(Br)ccc2c1)N1CCCCCC1 | -169.3*
Cc1cccc(-n2[nH]c3c4c(ccc3c2=O)C(=O)c2ccccc2C4=O)c1 | -62.0*
Cc1cccc(-n2ncc3c(NC4CCCCC4)ncnc32)c1 | -90.1*
COc1ccc(NC(=S)N2CCc3ccccc32)cc1OC | -82.5*
Cc1nc(-c2ccc(NC(=O)c3ccccc3C)cc2)cs1 | -122.6*
COc1ccc(/C=C/c2nc3ccccc3n2Cc2ccccc2OC)cc1 | -152.9*
Cc1cc(O)c(C(=O)/C=C/c2ccc(Cl)cc2)c(=O)o1 | -172.2*
CC(=Nc1cccc(O)c1)c1sc2ccccc2c1O | -235.5*
O=C(Nc1cccc2ccccc12)OCc1cncs1 | -61.6*
S=C(N/N=C/c1ccc(Cl)cc1)N1CCOCC1 | -68.6*
N/C(=N\OC(=O)N1CCOCC1)c1ccccc1 | -64.1*
COc1ccc(NC(=O)c2ccc3snnc3c2)cc1 | -107.4*
CNCc1cc(Cl)cc(OC)c1OC(C)C | -80.9*
Cc1nc(-c2ccc(NC(=O)c3ccccc3Br)cc2)cs1 | -161.0*
SMILES | aSyn UTR act
CCCCOC(=O)Nc1ccc(N(C)C)cc1 | -161.8*
O=C(N/N=C/c1cc2c(cc1Cl)OCO2)c1ccccn1 | -91.5*
COc1cc2c(cc1OC)CN(c1ccc(C(F)(F)F)cn1)CC2 | -156.5*
C/C(Cl)=C\Cn1c(O)c(N=NC(N)=S)c2cc(Br)ccc21 | 70.1
CCOc1ccc(OCc2cccc(C(=O)N3CCCCCC3)c2)cc1 | 76.0
CCOc1ccc(OCC(=O)Nc2nccs2)cc1 | 69.2
Cc1cccc(OCC(=O)N2CCC(c3ccccc3)C2)c1 (configuration not stated) | -158.3*
CCCc1nnc(NC(=O)c2c(O)c3c([nH]c2=O)CCCC3)s1 | -75.0*
CCOC(=O)c1sc(Nc2nc3ccc(OC)cc3s2)cc1C | -68.9*
CCCOc1cccc(-c2nc3ccccc3c(=O)o2)c1 | -95.4*
Cc1ccc(NC(=O)c2cc(=O)c3ccccc3o2)cc1 | -189.6*
CSc1nn(-c2ccc(C(=O)OCC(=O)NC(=O)NC(C)C)cc2)c(=S)s1 | -69.3*

Screens deposited in PubChem BioAssay by Broad Institute.
